Experimental data reported in the supplement of paper PMC9262897, “Low-cost anti-mycobacterial drug discovery using engineered E. coli” (Nature Communications, 2022).
Counter-ions that a name gives are not always drawn. ± gives the standard deviation of the averaged measurements.

Experiments:
Assay in all cases: growth (OD600 after 10 h); higher = more growth (less inhibition)
[1] = test system: E. coli TESEC Alr+ wild-type control; conditions: compound 0.1 mM; raw OD600 reference: median of DMSO wells 0.241, cell-free background 0.041
Description: (§1)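 TESEC Mtb Alr E. coli, or the Alr+ wild-type control, in 384-well plates with Prestwick library compounds at 0.1 mM and 1% DMSO, across arabinose induction levels of 1E3 to 1E7 nM. Growth is read as OD600 after 10 h at 37 °C in triplicate biological replicates.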

E. coli TESEC Mtb Alr [2] = conditions: compound 0.1 mM
Description: as §1

E. coli TESEC Mtb Asd = conditions: compound 0.1 mM
Description: (§2)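 TESEC E. coli strains in which the native enzyme is deleted and replaced by arabinose-inducible Mtb Asd, DapB, CysH or TrpD, each grown in its selective medium. Strains were screened against the Prestwick library at 0.1 mM and 1% DMSO in 384-well format at low and high arabinose induction. Growth is read as OD600 after 10 h in triplicate.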

E. coli TESEC Mtb DapB = conditions: compound 0.1 mM
Description: as §2

[3] = test system: E. coli TESEC Alr+ wild-type control; conditions: compound 0.1 mM; raw OD600 reference: median of DMSO wells 0.49, cell-free background 0.052
Description: (§3)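 TESEC Mtb Alr E. coli (ΔaraC ΔtolC ΔentC Δalr ΔdadX, arabinose-inducible Mtb Alr) or the Alr+ wild-type control strain, grown in defined M9-fructose medium without D-alanine in 96-well plates with Prestwick library compounds at 0.1 mM and 1% DMSO. Low Alr induction is 0.1 µM arabinose and high induction is 10 mM arabinose.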

E. coli TESEC Mtb Alr [4] = conditions: compound 0.1 mM; remark: listed apart in the source
Description: as §3

[5] = arabinose 1000 nM, raw OD600 reference: median of DMSO wells 0.294, cell-free background 0.041
[6] = arabinose 10000 nM, raw OD600 reference: median of DMSO wells 0.264, cell-free background 0.041
[7] = arabinose 100000 nM, raw OD600 reference: median of DMSO wells 0.201, cell-free background 0.041
[8] = arabinose 1000000 nM, raw OD600 reference: median of DMSO wells 0.193, cell-free background 0.041
[9] = arabinose 10000000 nM, raw OD600 reference: median of DMSO wells 0.146, cell-free background 0.041
[10] = arabinose induction (level): High, raw OD600 reference: median of DMSO wells 0.331, cell-free background 0.041
[11] = arabinose induction (level): Low, raw OD600 reference: median of DMSO wells 0.417, cell-free background 0.041
[12] = arabinose induction (level): High, raw OD600 reference: median of DMSO wells […], cell-free background 0.041
[13] = arabinose induction (level): Low, raw OD600 reference: median of DMSO wells 0.227, cell-free background 0.041
[14] = arabinose 100 nM, raw OD600 reference: median of DMSO wells 0.413, cell-free background 0.052
[15] = arabinose 10000000 nM, raw OD600 reference: median of DMSO wells […], cell-free background 0.052

SMILES	growth [1]	growth (E. coli TESEC Mtb Alr [2]; [5])	growth (E. coli TESEC Mtb Alr [2]; [6])	growth (E. coli TESEC Mtb Alr [2]; [7])	growth (E. coli TESEC Mtb Alr [2]; [8])	growth (E. coli TESEC Mtb Alr [2]; [9])	growth (E. coli TESEC Mtb Asd; [10])	growth (E. coli TESEC Mtb Asd; [11])	growth (E. coli TESEC Mtb DapB; [12])	growth (E. coli TESEC Mtb DapB; [13])	growth [3]	growth (E. coli TESEC Mtb Alr [4]; [14])	growth (E. coli TESEC Mtb Alr [4]; [15])
COc1cc2c(cc1OC)C(C)NCC2 (centres undefined)	0.236 ± 0.0037	0.2925 ± 0.0014	0.275 ± 0.0075	0.225 ± 0.035	0.188 ± 0.0027	0.15 ± 0.0045	0.337 ± 0.049	0.349 ± 0.082	0.212 ± 0.013	0.232 ± 0.0067	0.453 ± 0.034	0.408 ± 0.011	0.323 ± 0.025
C[C@]12C/C(=C/O)C(=O)C[C@@H]1CC[C@@H]1[C@@H]2CC[C@@]2(C)[C@H]1CC[C@]2(C)O [Oxymetholone]	0.162 ± 0.002	0.293 ± 0.0078	0.241 ± 0.025	0.244 ± 0.014	0.101 ± 0.0039	0.177 ± 0.0058	0.124 ± 0.0085	0.226 ± 0.043	0.158 ± 0.013	0.194 ± 0.019	0.462 ± 0.01	0.379 ± 0.019	0.252 ± 0.004
CC(C)c1c(CN(C)C(C)Cc2ccccc2)n(C)n(-c2ccccc2)c1=O (centres undefined) [Famprofazone]	0.219 ± 0.0093	0.279 ± 0.013	0.27 ± 0.014	0.154 ± 0.0078	0.131 ± 0.0042	0.154 ± 0.0085	0.425 ± 0.02	0.486 ± 0.087	0.202 ± 0.0043	0.236 ± 0.04	0.443 ± 0.019	0.406 ± 0.0053	0.269 ± 0.0074
CNC(C)(C)Cc1ccccc1 [Mephentermine hemisulfate]	0.247 ± 0.0094	0.303 ± 0.018	0.274 ± 0.0032	0.224 ± 0.012	0.193 ± 0.0098	0.138 ± 0.0038	0.273 ± 0.036	0.433 ± 0.033	0.208 ± 0.012	0.221 ± 0.0061	0.48 ± 0.047	0.402 ± 0.0066	0.381 ± 0.03
CCC(=O)O[C@H]1CC[C@H]2[C@@H]3CCC4=CC(=O)CC[C@]4(C)[C@H]3CC[C@]12C [Testosterone propionate]	0.157 ± 0.016	0.145 ± 0.0086	0.261 ± 0.0051	0.12 ± 0.0075	0.107 ± 0.0037	0.117 ± 0.015	0.336 ± 0.065	0.454 ± 0.04	0.214 ± 0.0086	0.189 ± 0.002	0.351 ± 0.039	0.269 ± 0.18	0.148 ± 0.025
NCC(CC(=O)O)c1ccc(Cl)cc1 (racemic) [Baclofen (R,S)]	0.248 ± 0.011	0.299 ± 0.0066	0.2703 ± 0.0017	0.22 ± 0.029	0.189 ± 0.0083	0.15 ± 0.007	0.392 ± 0.032	0.422 ± 0.029	0.219 ± 0.017	0.246 ± 0.04	–	0.408 ± 0.0092	0.361 ± 0.026
O=C(CCCN1CCC2(CC1)C(=O)NCN2c1ccccc1)c1ccc(F)cc1 [Spiperone]	0.214 ± 0.0064	0.273 ± 0.019	0.276 ± 0.011	0.1711 ± 0.0014	0.169 ± 0.0073	0.149 ± 0.0039	0.274 ± 0.066	0.43 ± 0.042	0.188 ± 0.013	0.218 ± 0.038	–	0.409 ± 0.0039	0.354 ± 0.027
C(#CCN1CCCC1)CN1CCCC1 [Tremorine dihydrochloride]	0.275 ± 0.0094	0.317 ± 0.011	0.27 ± 0.005	0.239 ± 0.013	0.194 ± 0.0086	0.162 ± 0.008	0.425 ± 0.059	0.464 ± 0.029	0.2 ± 0.015	0.234 ± 0.059	–	0.415 ± 0.018	0.375 ± 0.023
CCC1(c2ccc(N)cc2)CCC(=O)NC1=O (centres undefined) [Glutethimide, para-amino]	0.24 ± 0.0099	0.279 ± 0.016	0.251 ± 0.01	0.222 ± 0.029	0.178 ± 0.0065	0.146 ± 0.0091	0.393 ± 0.032	0.43 ± 0.03	0.189 ± 0.0071	0.226 ± 0.041	–	0.402 ± 0.014	0.383 ± 0.033
C[C@@H]1CC[C@H]2[C@@H](C)C(=O)O[C@@H]3O[C@@]4(C)CC[C@@H]1[C@]32OO4 [Artemisinin]	0.125 ± 0.01	0.121 ± 0.0046	0.194 ± 0.0057	0.142 ± 0.013	0.109 ± 0.0053	0.135 ± 0.0031	0.219 ± 0.025	0.216 ± 0.042	0.179 ± 0.012	0.191 ± 0.0069	–	0.348 ± 0.0058	0.135 ± 0.025
C[C@]12CC[C@@H](O)C[C@H]1CC[C@@H]1[C@@H]2CC[C@]2(C)C(=O)CC[C@@H]12 [3-alpha-Hydroxy-5-beta-androstan-17-one]	0.129 ± 0.0054	0.135 ± 0.0032	0.114 ± 0.0066	0.131 ± 0.015	0.0604 ± 0.00044	0.0824 ± 0.00098	0.118 ± 0.0061	0.171 ± 0.018	0.122 ± 0.0084	0.135 ± 0.013	–	0.354 ± 0.027	0.0844 ± 0.0097
CCOC(=O)c1cncn1[C@H](C)c1ccccc1 [Etomidate]	0.202 ± 0.0032	0.244 ± 0.0088	0.275 ± 0.013	0.214 ± 0.03	0.181 ± 0.01	0.14 ± 0.0078	0.43 ± 0.029	0.378 ± 0.076	0.225 ± 0.019	0.228 ± 0.013	–	0.41 ± 0.0073	0.341 ± 0.0035
C[C@]12CC[C@@H]3c4ccc(OC(=O)N(CCCl)CCCl)cc4CC[C@H]3[C@@H]1CC[C@@H]2O [Estramustine]	0.248 ± 0.0012	0.306 ± 0.011	0.284 ± 0.01	0.212 ± 0.011	0.147 ± 0.009	0.1686 ± 0.00066	0.207 ± 0.025	0.189 ± 0.049	0.173 ± 0.0048	0.187 ± 0.015	–	0.396 ± 0.014	0.31 ± 0.0085
CCC1(CC)C(=O)C=CNC1=O [Pyrithyldione]	0.223 ± 0.0058	0.295 ± 0.026	0.289 ± 0.0059	0.207 ± 0.017	0.2322 ± 0.0018	0.152 ± 0.0058	0.398 ± 0.047	0.438 ± 0.018	0.205 ± 0.014	0.23 ± 0.01	–	0.389 ± 0.009	0.398 ± 0.025
O[C@@H]1CCCC[C@H]1N1CCC(c2ccccc2)CC1 [L(-)-vesamicol hydrochloride]	0.216 ± 0.0031	0.281 ± 0.014	0.251 ± 0.0068	0.176 ± 0.012	0.182 ± 0.0074	0.141 ± 0.0046	0.294 ± 0.048	0.381 ± 0.016	0.194 ± 0.018	0.201 ± 0.015	–	0.414 ± 0.012	0.358 ± 0.0053
CCN(C(C)=O)c1cccc(-c2ccnc3c(C#N)cnn23)c1 [Zaleplon]	0.205 ± 0.0057	0.259 ± 0.0063	0.238 ± 0.004	0.205 ± 0.028	0.154 ± 0.0051	0.132 ± 0.0056	0.243 ± 0.034	0.307 ± 0.086	0.179 ± 0.013	0.201 ± 0.0029	–	0.411 ± 0.012	0.298 ± 0.011
CC(N)C(O)c1ccccc1 (centres undefined) [Phenylpropanolamine hydrochloride]	0.26 ± 0.0031	0.298 ± 0.0047	0.254 ± 0.0066	0.229 ± 0.045	0.19 ± 0.011	0.148 ± 0.0054	0.399 ± 0.022	0.433 ± 0.067	0.189 ± 0.009	0.226 ± 0.025	–	0.404 ± 0.016	0.345 ± 0.015
